Assay results: PubChem BioAssay (NCI)
This is part of a sample that, as a whole, favours compounds with a hit. Of some 79,000 tested, about 15% had one in any assay. A number with no mark means an inactive call. The source made the active and inactive calls. Cut-off read from the data, not from the text of the source: active = growth inhibition above about 70%; inactive = the rest.

Key:
[1] = NCI Yeast Anticancer Drug Screen. Data for the rad50 strain (AID 155);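 note: 0% = growth of vehicle-only cultures of the same strain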; conditions: S. cerevisiae rad50 strain growth inhibition; at 50.0 µM; hits give high values
Procedure, shortened: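 Readout: growth inhibition relative to vehicle-treated cultures. Compound exposure was carried out in a genetically defined yeast strain deficient in DNA damage repair.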

[2] = NCI Yeast Anticancer Drug Screen. Data for the mec2-1 strain (AID 157); conditions: S. cerevisiae mec2-1 strain, at 50.0 µM, hits give high values
Procedure, shortened: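 Cells of the genetically defined mec2-1 yeast strain are incubated with test compound. Inhibition of growth is calculated against vehicle-treated controls.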

[3] = NCI Yeast Anticancer Drug Screen. Data for the sgs1 mgt1 strain (AID 161);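 note: 0% = growth of cultures given vehicle only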; conditions: S. cerevisiae sgs1 mgt1 strain, at 50.0 µM, hits give high values
Procedure, shortened: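 Mutant yeast exposed to compound; growth scored against vehicle-only wells.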

[4] = NCI Yeast Anticancer Drug Screen. Data for the cln2 rad14 strain (AID 165);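 note: 0% = growth equal to vehicle treated cultures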; conditions: S. cerevisiae cln2 rad14 strain, at 50.0 µM, hits give high values
Procedure, shortened: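 The screen exposed genetically defined yeast (cln2 rad14) to test compounds and scored growth inhibition relative to vehicle-treated controls.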

[5] = NCI Yeast Anticancer Drug Screen. Data for the bub3 strain (AID 167); conditions: S. cerevisiae bub3 mutant strain, at 50.0 µM, hits give high values
Procedure, shortened: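 Readout: yeast growth inhibition, expressed relative to vehicle-only wells. The test organism is a mutant strain from a panel with lesions in DNA repair or checkpoint genes.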

[6] = NCI Yeast Anticancer Drug Screen. Data for the mlh1 rad18 strain (AID 175); conditions: S. cerevisiae mlh1 rad18 strain growth inhibition; at 50.0 µM; hits give high values
Procedure, shortened: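 Compound-treated yeast growth, normalised to vehicle controls. Strain bears defined DNA repair mutations.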

Row | SMILES | growth inhibition [1] | growth inhibition [2] | growth inhibition [3] | growth inhibition [4] | growth inhibition [5] | growth inhibition [6]
1 | Clc1cc(/C=C/c2ccccc2)c2ccccc2n1 | 25.9% | -0.05% | 12.6% | -7.5% | -4.65% | 22.3%
2 | Cc1nc2nc(NCCCN(C)C)nc(NCCCN(C)C)c2nc1C | 18.8% | 1.25% | 22.1% | 23.6% | 21.4% | 15.3%
3 | COC(=O)c1nn(-c2ccccc2)c(=O)cc1N=[N+]=[N-] | -31% | -5.2% | -39.2% | -12.8% | -14.2% | -54.4%
4 | CC(=O)c1ccc(C)cc1C | 27.9% | 4.35% | 15.3% | 2.65% | 15.4% | 2.95%
5 | c1ccc(C(SN=C2CCCCC2)(c2ccccc2)c2ccccc2)cc1 | -4.35% | -2.6% | -25.6% | 10.9% | -1.2% | -13.1%
6 | O=C(O)CC(C(=O)O)=C1CCCCC1 | 11.8% | 13.4% | 0.5% | 8.15% | 8.75% | -0.3%
7 | Nc1nc(-c2ccccc2)nc(-c2ccccc2)n1 | -2.95% | -7.05% | -8.4% | -14.2% | -21.7% | -16.4%
8 | O=C(OC1C#CCSCC#C/C=C\1)c1cnc2ccccc2n1 (centres undefined) | -34% | -13.4% | -24.3% | -11.2% | -2.55% | -23%
9 | CC(=O)OCC1OC(Sc2cccc3ccccc23)C(OC(C)=O)C(OC(C)=O)C1OC(C)=O (centres undefined) | -16.8% | -5.8% | -4.75% | -20.8% | 0% | 3.4%
10 | O=c1cc[nH]c(=S)[nH]1.[Pt] | 12.1% | 19.3% | 5.55% | -19.4% | 0.7% | 28.6%
11 | CC(NC(=O)CN)C(=O)O (centres undefined) | -43.4% | -8.55% | -8.45% | -22.6% | 5.15% | 4.4%
12 | NC(=O)N/N=C(\Cc1nc2ccc(Cl)cc2[nH]c1=O)C(=O)Nc1ccc(Cl)cc1Cl | 11.9% | 11.8% | 7.2% | -30.1% | -0.85% | 15.2%
13 | CN1C(=O)C2CC(=O)N(Cc3ccccc3)C(=O)C2C1=O (centres undefined) | 0.5% | -16.1% | -1.05% | 9.3% | -5.4% | -1.35%
14 | Cc1ccc([N+](=O)[O-])cc1NC(=O)Cc1ccccc1 | 4.05% | 29.8% | 1.45% | -8% | 18.3% | 17.6%
15 | Cc1cc(O)c([N+](=O)[O-])cc1C | -8.05% | -1.85% | -15.2% | -1.75% | 3.75% | -3.55%
16 | O=C(O)CCCc1ccc(O)cc1 | 7.1% | 11.7% | 8.4% | 10.7% | -1.15% | 20.3%
17 | COc1ccc(CCNC(=O)Cc2ccccc2CCO)cc1OC | 13.9% | -6.85% | -29.5% | -3.75% | -43.9% | -20.1%

Row | SMILES | growth inhibition [1] | growth inhibition [2] | growth inhibition [3] | growth inhibition [4] | growth inhibition [5] | growth inhibition [6]
18 | O=C1NC(=O)[C@H]2C3C=CC([C@@H]12)[C@@H]1C(=O)NC(=O)[C@H]31 | 41.7% | 21.8% | -22.1% | 7.8% | -28.7% | -47.6%
19 | CCOC(=O)c1cc(C)[nH]c1C | 2.65% | -1.9% | -0.55% | -17.6% | 23.2% | 3.9%
20 | O=c1[nH]cc([N+](=O)[O-])c(=O)[nH]1 | 14.3% | 13.1% | 8.25% | 14.7% | 16.9% | 11.2%
21 | COc1cccc(N2C(=O)[C@H]3[C@H]4CC(C(C)(C)C)CC[C@H]4c4c([nH]c5ccccc45)[C@H]3C2=O)c1 (some centres undefined) | 1.65% | -18.9% | 8.25% | 31.7% | -9.4% | -2.4%
22 | Cc1ccc(S(=O)(=O)OC2CCCC2OS(=O)(=O)c2ccc(C)cc2)cc1 (centres undefined) | 0.2% | 14.5% | -8.5% | 23.4% | -2.35% | -9.85%
23 | OC1c2ccccc2CC12Cc1ccccc1C2 (centres undefined) | 36.1% | 38.5% | 37.3% | 23.5% | 26.6% | 13.8%
24 | CC(C)(c1ccc(C(=O)O)cc1)c1ccc(C(=O)O)cc1 | -1.65% | 5.05% | -1.1% | -5.7% | -14.5% | -9.15%
25 | C/C=C(/C)C(=O)O[C@H]1C(C)=C[C@]23C(=O)[C@@H](C=C(COC(C)=O)[C@@H](O)[C@]12O)[C@H]1[C@@H](C[C@H]3C)[C@@]1(C)OC(=O)/C(C)=C\C | 58.7% | 60.4% | 60.6% | 76.3% (active) | 56.8% | 59.2%
26 | CC(=O)Nc1cccc(OCOc2ccc([N+](=O)[O-])cc2)c1 | -4.65% | 20.3% | 30.4% | -2.6% | 22.6% | 40.8%
27 | CN(/N=C/c1ccc(O)c(/C=N/N(C)c2ccccn2)n1)c1ccccn1 | -9.45% | 8% | -3.35% | -11.9% | -2.7% | 8.3%
28 | CNc1ncnc2c1c(C(N)=S)cn2C1OC(CO)C(O)C1O (centres undefined) | 0.1% | -22.7% | -13.7% | 2.2% | 0.95% | 12.5%
29 | Cc1ccc(S(=O)(=O)n2oc(N)c(Cc3ccccc3)c2=O)cc1 | -25.4% | -0.15% | 7.8% | -23.5% | 19.2% | -2.55%
30 | CCCCCC(=O)N1SC(NC(=O)OC)=Nc2ccccc21 | 63.5% | 47.5% | 64.8% | 84.3% (active) | 90.6% (active) | 83.5% (active)
31 | COc1ccc2c3c([nH]c2c1)[C@H]1C[C@H]2[C@H](C[C@@H](O)[C@H](OC)[C@H]2C(=O)O)CN1CC3 | 26.3% | 21% | -18.9% | 1.85% | 23.6% | 30.4%
32 | CCN(CC)c1ccc2c(C)cc(=O)oc2c1 | 6.35% | -10.6% | 6.35% | 3.8% | 12.9% | 0.9%
33 | Cc1ccc(N=Cc2ccc(C(N)=S)cc2)cc1 | 7.05% | 21.3% | 1.45% | -17.4% | 18.8% | 24%
34 | [Cl][Tb]([Cl])[Cl] | 16.4% | 8% | 31.8% | 40.1% | 37.2% | 29%
